The whole screen tested about 370,000 compounds, of which about 3,700 (1%) were called active. For the sample, actives were picked, then their nearest neighbours and some compounds at random. A number with no mark means an inactive call.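 Rule for the calls: active = activation above the mean over all tested compounds plus 3 SD (cut at about 0.9% in these data); inactive = the rest.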

The experiment deals with Nuclear hormone receptor DAF-12 (Strongyloides stercoralis). The experiment can be described thus: ssDAF-12 driven luciferase reporter activation – cell-based, luminescence, HEK293, GRIP1 co-expression, lit1-tk-luc, primary screen (AID 652126).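 Note: 0% = DMSO-only wells and 100% = 3 µM delta7-dafachronic acid wells.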 Particulars: HEK293 ssDAF-12/GRIP1 lit1-tk-luc reporter, at 6.8 µM, active compounds read high, % of 3 µM dafachronic acid response. Background: A reporter such as luciferase makes a cellular process visible.
In the case of `Cc1nnc(-c2ccc(Oc3ccc(C)c(C)c3)c([N+](=O)[O-])c2)o1`, the activation was -0.81%.

Take `COc1ccccc1CCNC(=O)C1CCN(c2nc(C)cc(C)n2)CC1`: the activation was -1.36%.

In the case of `CC(=O)c1cc(-c2ccc3ccccc3c2)c(=O)n2c1CCC2`, the activation is -1.47%.

For `COc1ccc(N2CCN(CCNS(=O)(=O)c3ccc([N+](=O)[O-])cc3)CC2)cc1`, the activation was -1.33%.

Take `Cc1ccc(NC(=O)C2(N3CCC3=O)CCCCC2)cc1`: the activation is -0.98%.

With `COc1ccnc(NC(=S)N2CCN(c3ncc(C(F)(F)F)cc3Cl)CC2)c1`, the activation is -1.56%.

As for `Cc1nc2ccc(NC(=O)C3CCCCC3)cc2s1`, the activation was -1.51%.

As for `CN(C)/C=C1\C=C(c2ccccc2)OC1=O`, the activation is -0.4%.

With `CC1CCN(C(=O)CCNC(=O)c2ccccc2)CC1`, the activation is -0.14%.

With `O=C(NCc1ccc(Cl)cc1)C1CCCN(c2nc3ccccc3o2)C1` (stereo not drawn), the activation was -1.04%.

Take `C=CCN1C(=O)[C@@H](CC(=O)NCCCOCCCC)[C@]2(C(=O)OCC)CCCCC/C=C/12`: the activation was -0.98%.

Take `O=C(OCC#CCSc1nnc(-c2ccco2)o1)c1ccc(F)cc1`: the activation was -0.22%.

`Brc1ccc(-c2noc(-c3ccccc3)n2)o1`: the activation is 1.12% (active).

Consider `CCOC(=O)CSc1ncc(-c2cccc(Cl)c2)cn1`, for which the activation is -1.41%.

Regarding `COc1cccc(/C=C2\CC3(OC(C)=O)CCCN2C3)c1` (stereo not drawn), the activation was -1.47%.

Consider `CCOC(=O)N1CCN(C(=O)C[C@@H]2C(=O)N(CCc3ccc(Cl)cc3)C3=CCCC[C@]32C(=O)OCC)CC1`, for which the activation was -1.59%.

Regarding `CC[C@@H](CCC(=O)N(c1ccccc1)c1ccccc1)C1CC1`, the activation is -1.64%.

With `Cc1cc(=O)[nH]c(SCC(=O)Nc2ccc(Cl)cc2C)n1`, the activation is -1.2%.

`COc1ccc(C2c3[nH]c4ccccc4c3CCN2CCCn2cccn2)cc1C` (stereo not drawn): the activation is 0.43%.

On to `CC(C)Cc1cc(C(=O)Nc2cc(Br)ccc2O)no1`, for which the activation was -1.29%.

With `CN1C(=O)c2cc(NS(C)(=O)=O)ccc2OC[C@@H]2O[C@@H](CC(=O)NCc3ccc(-c4ccccc4)cc3)CC[C@H]21`, the activation is -1.43%.

With `CC(=O)N1CCCN(C2=Nc3ccccc3Sc3ccccc32)CC1`, the activation was -1.69%.

Regarding `Cc1ccc(C2=NN(C)c3nc4ccccc4n3C2)cc1`, the activation is 1.2% (active).

Consider `O=C(CSc1nnc(-c2ccccc2)n1Cc1ccco1)Nc1ccccc1-c1ccccc1`, for which the activation was -1.67%.

For `COc1ccc(C(=O)NCC[N+](C)(C)C)cc1`, the activation was -0.25%.

Turning to `CN(CCO)S(=O)(=O)c1ccc2c(c1)C(=O)c1cc(S(=O)(=O)N(C)CCO)ccc1-2`, the activation was -1.38%.

Consider `CCC(=O)/C(=C(/O)c1ccccc1)c1nc2ccccc2[nH]1`, for which the activation is 0.91% (active).

In the case of `Nc1nc(Nc2ccccc2F)nc(NC2CCCCC2)c1[N+](=O)[O-]`, the activation was -0.48%.

As for `COc1ccccc1NC(=O)c1c(Br)cnn1C`, the activation was -1.57%.

For the molecule `CCCCC(=O)N[C@@H]1CC[C@@]23CCCN2C(=O)CCC[C@H]3[C@H]1C`, the activation is -1.42%.

With `COc1cccc(-c2nc3cc(C)ccc3o2)c1`, the activation is 2.34% (active).

Take `CC(=O)C1(C(=O)Nc2nccs2)CC(c2ccccc2C(F)(F)F)=NO1` (stereo not drawn): the activation was -1.38%.

`O=C(NC1CCC1)c1ccc(C#CC2CC2)cn1`: the activation was 0.89%.

For `COc1cccc(CNC(=O)C2CCCN(c3nc4ccccc4o3)C2)c1OC` (stereo not drawn), the activation is 1.04% (active).

Take `O=C(Nc1cccc(Cl)c1)OC1CC2CC1[C@H]1CCCCN1[C@H]2Cc1ccccc1` (stereo partly drawn): the activation was -1.06%.

Consider `CCOC(=O)N1CCC(N2Cc3cccc(C(=O)Nc4ccc(S(=O)(=O)N(CC)CC)cc4)c3C2=O)CC1`, for which the activation was -1.26%.

`C=CCn1c(SCC(=O)/C(C#N)=C(\C)N)nc2sc(C)c(C)c2c1=O`: the activation is -1.37%.

On to `FC(F)(F)c1cccc(Cn2ccc3ccc(-c4ccc5ccn(Cc6ccccc6)c5c4)cc32)c1`, for which the activation is -1.17%.

Regarding `Cc1ccc(CN2CCCCC(NC(=O)C3CCCCC3)C2=O)cc1` (stereo not drawn), the activation was -0.73%.

On to `COC(=O)c1c(NC(=O)COC(=O)[C@@H](NS(=O)(=O)c2ccccc2)C(C)C)sc2c1CCC2`, for which the activation is -1.44%.

As to `COc1ccc(CN2C/C(=C/c3ccccc3)N3C(=O)C[C@@H](c4ccccc4)N=C23)c(OC)c1`, the activation was -1.31%.

Turning to `COC(=O)c1ccc(NC(=S)Nc2cccc(C)n2)cc1`, the activation is -0.35%.

On to `CC(C)c1ccc(C=NNc2ccc([N+](=O)[O-])cn2)cc1`, for which the activation is 1.01% (active).

Turning to `O=c1onc(-c2cccs2)n1Cc1ccccc1`, the activation is -1.05%.

In the case of `CC(C)[C@@H]1NC(=O)c2cc([N+](=O)[O-])cc(I)c2NCCC[C@@H](C(=O)NC(CC(=O)O)C(N)=O)NC(=O)[C@H](CO)NC1=O` (stereo partly drawn), the activation is -1.32%.

For the molecule `O=C(O)c1n[nH]nc1-c1ccccc1`, the activation is -1.32%.

`FC(F)(F)c1ccc2c3n(nc2c1)CCN=C3c1ccc(Cl)cc1`: the activation was 1.01% (active).

`O=C(CN1CCc2ccccc2C1)Nc1cccc(S(=O)(=O)N2CCOCC2)c1`: the activation was -0.91%.

On to `COC(=O)c1sccc1NC(=O)c1ccc(Cl)cc1`, for which the activation is 0.94% (active).

As to `Cc1cc(C)nc(NC(=S)N2CCN(c3ccc(C(F)(F)F)cn3)CC2)c1`, the activation was -1.63%.

In the case of `Oc1cc2c(cc1O)CN(C(=S)NCCc1ccc(Cl)cc1)CCC2`, the activation is -1.68%.

Take `Oc1ccc(/C=C/c2c(F)cccc2F)c2cccnc12`: the activation is -1.91%.

Consider `CNc1nc(Nc2ccc(C)c(Cl)c2)nc(N)c1[N+](=O)[O-]`, for which the activation was 2.25% (active).

With `COc1ccc(C2CC(=O)n3c(nc4ccccc43)S2)cc1OC` (stereo not drawn), the activation is -1.19%.

For the molecule `Cc1cccc(C(=O)N2CCc3c([nH]c4ccccc34)C2CC(C)C)n1` (stereo not drawn), the activation is 1.53% (active).

For `COc1ccccc1NC(=O)c1cc(Cl)nnc1Cl`, the activation was -0.66%.

For `NC(c1csc(NC(=O)Nc2cccc(C(F)(F)F)c2)n1)C1CCCCC1` (stereo not drawn), the activation is -0.46%.

Regarding `Cc1c(C(=O)Nc2ccccn2)oc2ccc(Br)cc12`, the activation is 1.84% (active).

Take `Cc1cccc(C(=O)Nc2c(-c3ccc(F)cc3)nc3ncccn23)c1`: the activation was -1.19%.

Turning to `COC(=O)C1CN(CCc2ccccc2)CCS(=O)(=O)N1Cc1ccc(F)cc1` (stereo not drawn), the activation is -0.95%.

Consider `O=C(Nc1nnc(-c2ccccc2)o1)c1cccc(S(=O)(=O)N2CCOCC2)c1`, for which the activation is -0.75%.

Consider `Cc1cnc(NC(=O)c2ccc(Cl)nc2)s1`, for which the activation was 1.34% (active).

With `COC(CNC(=O)[C@H](Cc1ccccc1)NC1(C(=O)NC2CCCCC2)CCCCC1)OC`, the activation is -1.29%.

As to `Cn1c(NC(=O)c2ccccc2)nc2ccccc21`, the activation was 1.7% (active).

Take `c1ccc(C2=Nc3cccc4cccc(c34)N2)cc1`: the activation is 1.19% (active).

Take `Cc1ccc(S(=O)(=O)C(C#N)c2nc3ccccc3nc2N2CCCC2)cc1C` (stereo not drawn): the activation was -0.41%.

As to `CCOC(=O)[C@@]12CCC3=C1N(CCC3)C(=O)[C@H](CC(=O)N1CCN(C(=O)c3ccco3)CC1)C2`, the activation is -0.8%.

`CCN(C(=O)[C@@H](C1CC1)[C@@H](O)c1ccc2ccccc2c1)c1ccccc1`: the activation was -1.3%.

As for `C=C(C)C#CC(Cc1ccccc1)N(CC1CC1)/C(N)=N/C(=O)OCc1ccccc1` (stereo not drawn), the activation was -1.98%.

Turning to `CN[C@H]1C[C@H]2c3cc(N4CCOCC4)ccc3CCN2C[C@H]1[C@H](C)O`, the activation is -1.27%.

In the case of `CC(C)CNC(=O)OCc1cn(Cc2ccc(F)cc2)nn1`, the activation was -0.96%.

Take `CCSC1=C(C#N)C(=O)n2c1cc1c2CCCC1`: the activation was -0.32%.

Turning to `O=C(C1CCN(S(=O)(=O)c2cnc[nH]2)CC1)N1CCN(Cc2ccc3c(c2)OCO3)CC1`, the activation is 1.02% (active).

In the case of `S=C1NC(c2ccccc2)=NCN1c1ccc(Br)cc1`, the activation was -0.91%.

For the molecule `CC(C)(C)c1ccc(CSc2nnc(-c3cccs3)o2)cc1`, the activation is -0.67%.

Regarding `CCOC(=O)c1nnn(CC(=O)Nc2cccc(F)c2)c1C(=O)OCC`, the activation is -1.33%.

With `COC(=O)C1=CO[C@@H](O[C@@H]2O[C@H](CO)[C@@H](O)[C@H](O)[C@H]2O)C2C1C[C@H](O)[C@@H]2C` (stereo partly drawn), the activation is -1.3%.

`Cc1ccc(N/C=C/C(=O)c2ccccc2)cc1C`: the activation was 3% (active).

As to `COC(=O)c1sccc1N/N=C(\C)c1ccc(F)c(Cl)c1`, the activation was -1%.

As for `Cc1c(C(C)c2ccccc2O)[nH]c2ccccc12` (stereo not drawn), the activation is -0.11%.

With `COc1ccnc(Oc2ccccc2)n1`, the activation was -0.92%.

On to `Cc1c(NC(=O)CN(C)CC(=O)Nc2ccc(F)c(F)c2F)c(=O)n(-c2ccccc2)n1C`, for which the activation is -0.43%.

For the molecule `O=C(COc1ccccc1Cl)Nc1ccccc1C(=O)NC1CC1`, the activation is -0.61%.

With `O=C(c1cc(C2CCCCN2S(=O)(=O)c2ccccc2)on1)N1CCOCC1` (stereo not drawn), the activation was -1.54%.

For `O=C(CN1C(=O)CCS(=O)(=O)c2ccccc21)NCc1ccc(F)cc1`, the activation was -1.14%.

For `COCc1ccc(C(=O)N2CCc3c([nH]c4ccccc34)C2c2ccccn2)s1` (stereo not drawn), the activation is -2.05%.

With `COc1ccc(C(=O)Nc2sc(C)c(C)c2CN2CCOCC2)cc1`, the activation is 1.65% (active).

For `COc1ccc(-c2cc(-c3nnc(SCC(=O)Nc4cccc5ccccc45)n3N)[nH]n2)cc1`, the activation is -1.73%.

Source of the values: PubChem BioAssay AID652126 (The Scripps Research Institute Molecular Screening Center, 2013).
